Compounds with a hit are over-represented: about 4.5% of the library has one in this group of screens.
SKKanGAS inh: S. pyogenes SKKanGAS growth inhibitors in kanamycin, primary screen, streptokinase expression inhibitor project, SKKanGAS strain, BacTiter-Glo luminescence. 6 h. inhibition, % at 7.5 µM. 300,000 tested, 1.3% active;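 active means mean replicate score, as percent of positive control median, at least 50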;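 further: strain carries kanamycin resistance gene driven by streptokinase promoter and grows in 40 µg/ml kanamycin; loss of luminescence reflects streptokinase promoter inhibition or plain growth inhibition; 0% = median of DMSO wells and 100% = positive control at its reference dose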
NALP3 yeast inh: NALP3 inflammasome inhibitors in reconstituted yeast, primary screen, luminescence, uHTS. AID 2825, 2010. Yeast reconstituted NLRP3/ASC/caspase-1, beta-gal luminescence, 24 h. inhibition, % at 10 µM. 330,000 tested, 0.39% active;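 active means inhibition of 50% or more; inactive means inhibition below 50%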;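 further: plate controls were induced DMSO wells for no effect and uninduced yeast grown without galactose for full effect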
PfHsp90 yeast 2: growth inhibition of PfHsp90-expressing yeast, primary screen, antimalarial PfHsp90 inhibitor project, S. cerevisiae, BacTiter-Glo luminescence, single point, set 2; BacTiter-Glo ATP, 48 h; yeast lacking PDR1 and PDR3 efflux regulators; inhibition, % at 9.4 µM; 310,000 tested, 0.32% active; AID 504621, 2011;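 active means every replicate shows inhibition above about 80%, whatever the replicate mean, limit read from the data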;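 further: 0% = DMSO neutral controls and 100% = 20 µM radicicol positive controls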
TIM10 inh: growth inhibitors of isogenic TIM10 control yeast, primary screen, counter-screen for tim10-1 yeast inhibitor project, luminescence, uHTS | S. cerevisiae TIM10 strain growth, BacTiter-Glo luminescence, 24 h | inhibition, % at 10 µM | 330,000 tested, 1.4% active;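 active means inhibition of 40% or more at the single tested concentration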;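 further: wild-type TIM10 isogenic control strain grown at permissive 25 °C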
tim10-1 inh: growth inhibitors of tim10-1 mutant yeast, primary screen, luminescence, uHTS; inhibition, % at 20 µM; S. cerevisiae tim10-1 ts strain growth, BacTiter-Glo, 24 h; 330,000 tested, 2.2% active; AID 463190, 2010;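 active means inhibition of at least 40%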;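 further: mutant grown at 25 °C; 0% = DMSO wells with yeast and 100% = wells holding no yeast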
tim23-1 inh: growth inhibitors of tim23-1 mutant yeast, primary screen, luminescence, uHTS; S. cerevisiae tim23-1 growth, BacTiter-Glo luminescence, 24 h; inhibition, % at 20 µM; 330,000 tested, 1.3% active;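 active means growth inhibition of the mutant yeast at or above 50%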;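 further: temperature-sensitive mutant grown at 25 °C; plate controls were DMSO-treated mutant yeast for no effect and medium wells lacking yeast for full effect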
tim10 confirm: growth inhibitors of wild-type TIM10 yeast, confirmation, counter-screen for tim10-1 synthetic lethality project, single concentration, luminescence, S. cerevisiae. shares compounds with TIM10 inh. 4,600 tested, 63% active. S. cerevisiae tim10 strain growth, BacTiter-Glo luminescence, 24 h. inhibition, % at 10 µM;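 active means inhibition of yeast growth at or above a set limit in either of two replicates at 10 µM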;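 further: this counterscreen used the strain with wild-type TIM10; 0% = yeast with DMSO and 100% = medium wells lacking yeast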
Numbers without * were called inactive; · = no result given.

SMILES	SKKanGAS inh	NALP3 yeast inh	PfHsp90 yeast 2	TIM10 inh	tim10-1 inh	tim23-1 inh	tim10 confirm
COc1ccc(-c2nn3c(-c4ccco4)nnc3s2)cc1OC	11.6	0.9	-6.3	45.3*	38.7	20.4	-9.8
Cc1cc(C)n(CC(=O)N2c3ccccc3Sc3ccc(C(F)(F)F)cc32)n1	-13.0	-11.3	-19.1	41.9*	39.4	40.4	26.9
CCc1ccc(N=CC23c4ccccc4C(c4ccccc42)C2C(=O)N(c4ccc(OC)cc4)C(=O)C23)cc1 (configuration not stated)	-10.8	32.5	-22.0	64.4*	39.4	48.7	47.5*
Cc1cccc(NC(=O)c2cc([N+](=O)[O-])ccc2NCC2CCCO2)n1 (configuration not stated)	-1.1	19.4	-18.6	49.1*	37.2	36.7	42.7*
O=C(NCC(=O)N(c1ccccc1)C(C(=O)NC1CCCC1)c1cccnc1)c1cccs1 (configuration not stated)	0.3	9.4	-1.2	-9.7	-12.4	9.9	·
CCOC(=O)C1=C(C)N(C)C(=S)NC1c1cccc(Cl)c1Cl (configuration not stated)	-16.8	-3.9	-3.4	48.0*	35.9	16.0	27.8
Cc1ccccc1-c1cn(-c2ccccc2)c(=S)[nH]1	-5.8	25.1	6.1	40.6*	15.5	37.2	50.5*
COCc1[nH]nc2c1C(c1ccsc1)C(C#N)=C(N)O2 (configuration not stated)	1.1	21.0	-6.0	13.4	21.9	14.6	·
COc1ccc(-c2nnn(CC(=O)NC(=O)NC3CCCCC3)n2)cc1OC	·	12.1	-2.0	-2.3	-4.4	-10.5	·
C=CCn1c(SCc2ccc3nonc3c2)nnc1-c1cccs1	5.6	-14.9	-0.8	47.7*	38.0	26.5	25.6*
COc1ccc(C(C)=O)cc1CC(=O)Nc1cccc(S(=O)(=O)N2CCOCC2)c1	·	16.1	10.9	0.5	3.0	11.2	·
COc1ccc(N(CC(=O)NCCSCc2ccccc2Cl)S(C)(=O)=O)cc1Cl	44.7	20.2	-5.2	-5.8	2.4	12.0	·
O=C(CSc1ncn[nH]1)NNC(=O)c1ccccc1	1.3	17.2	-21.1	0.2	-28.1	-13.8	·
Cc1cc(Cl)ccc1OCC(=O)NC(=S)Nc1ccc(Cl)cn1	·	13.8	-6.2	-1.1	-19.5	-0.8	·
COc1cc(CN2CCN(C(O)(c3ccccc3)c3ccccc3)CC2)cc(OC)c1OC	14.3	15.0	-10.9	6.0	-12.7	9.7	·
Oc1nc(Nc2cccc(Cl)c2)sc1/C=C1\C=Nc2ccccc21	112.8*	34.6	-25.1	44.3*	18.0	34.7	-16.4
COc1ccc2c(c1)OC[C@H]1[C@H]2N2C(=O)c3cc(F)ccc3NC(=O)[C@@]2(C)[C@H]1c1ccccc1	·	7.5	-11.5	13.7	7.5	37.7	·
Cc1ccc(C)c(-n2[nH]c3c4c(ccc3c2=O)C(=O)c2ccccc2C4=O)c1	28.7	20.8	11.6	52.7*	25.5	46.4	73.2*
COc1ccc(/C=C/c2nc3ccccc3n2Cc2ccccc2OC)cc1	25.4	-6.3	19.3	22.4	32.4	27.4	·
CC1(C(=O)N2CC3(CC(c4cccc(NC(=O)CC(c5ccccc5)c5ccccc5)c4)=NO3)C[C@@H]2C(N)=O)CC1 (some centres not stated)	8.2	16.2	-19.2	95.6*	-1.0	21.5	-20.0
CN(C)CCCN(C(=O)c1ccc(S(=O)(=O)N2CCOCC2)cc1)c1nc2ccc(F)cc2s1	-2.9	10.6	·	12.1	20.6	10.2	·
CN1CCC(=NNC(=O)CN(c2cccc([N+](=O)[O-])c2)S(=O)(=O)c2ccccc2)CC1	7.0	5.5	-23.1	4.9	8.8	13.6	·
COc1ccc(OC)c(NC(=S)NCCC(c2ccccc2)c2ccccc2)c1	12.5	11.1	-39.4	46.0*	30.0	10.7	14.1
Cc1ccccc1NC(=O)CCC(=O)N/N=C/c1cc([N+](=O)[O-])ccc1O	-3.4	15.3	0.9	12.6	28.5	9.0	·
CCC(=O)Nc1ccc(C(=O)OCc2ccccc2Cl)cc1	7.0	31.1	28.9	58.1*	36.7	33.2	47.7*
SMILES	SKKanGAS inh	NALP3 yeast inh	PfHsp90 yeast 2	TIM10 inh	tim10-1 inh	tim23-1 inh	tim10 confirm
CCC1=NN2C(=N)/C(=C\c3cccn3-c3ccc(OC)cc3)C(=O)N=C2S1	21.3	14.6	7.0	34.0	30.7	20.2	·
Cc1cc(C)nc(OC(C(=O)O)C(OCc2ccccc2)(c2ccccc2)c2ccccc2)n1 (configuration not stated)	3.7	19.5	5.6	97.4*	-1.4	-0.6	5.7
CCCC[n+]1ccn(-c2nc3ccccc3nc2[N-]S(=O)(=O)c2ccc(Br)cc2)c1	4.7	6.5	-11.1	-2.6	-6.2	-9.2	·
Cc1sc2ncnc(SCC(=O)NC(=O)NCc3ccco3)c2c1C	0.2	19.5	-4.5	50.4*	-8.2	-24.3	-0.2
Cc1nc(C(N)=O)c(N)n1CCc1ccccc1	-0.3	-5.4	16.1	-15.6	10.5	7.8	·
Cc1ccc(NC(=S)NCCC(c2ccccc2)c2ccccc2)c(C)c1	65.8*	15.6	-44.2	48.7*	20.5	19.9	33.0*
Oc1ccc(/C=N/n2c3ccccc3c3ccccc32)cc1	70.9*	19.5	25.9	44.3*	-3.7	37.2	74.8*
NCC1CC2c3ccccc3C1c1ccccc12 (configuration not stated)	4.0	14.7	3.8	7.0	-15.8	18.6	·
CC(=O)c1ccccc1NS(=O)(=O)c1c(C)nn(-c2ccccc2)c1C	-2.3	-1.6	10.3	47.0*	32.4	48.1	29.8
COc1cccc(-c2sc3ccccc3c2-c2ccc(OCCN(C)C)cc2)c1	·	46.9	37.6	50.0*	-8.1	-0.7	52.2*
O=C(N=Nc1c(O)[nH]c2ccc(Br)cc12)c1ccccc1-n1cccc1	7.3	11.5	16.8	48.2*	32.5	29.5	35.5*
O=C(CCCc1nc(-c2ccc(Cl)cc2)no1)NC1CCCC1	-18.0	32.6	14.8	7.7	32.8	36.7	·
O=C(CN1CCN(CC(=O)c2ccccc2)CC1)c1ccccc1	·	·	17.5	·	·	·	·
COc1c2c(nc3occc13)C(CC=C(C)C)(OC)C(OC(C)=O)CC2 (configuration not stated)	2.1	12.7	-5.6	45.6*	35.5	36.3	-16.8
